Legend:
Assay in all cases: protein binding microarray; high values mean tight binding
Conditions in all cases: dsDNA, one strand shown
[1] = molecular target: RELARELA (p65 homodimer) (Homo sapiens, UniProt Q04206 1-307)
[2] = molecular target: p50p50 homodimer (Homo sapiens, UniProt P19838 7-356)
[3] = molecular target: T1, p52p52 homodimer (Homo sapiens, UniProt Q00653 4-332)
T1 sequence: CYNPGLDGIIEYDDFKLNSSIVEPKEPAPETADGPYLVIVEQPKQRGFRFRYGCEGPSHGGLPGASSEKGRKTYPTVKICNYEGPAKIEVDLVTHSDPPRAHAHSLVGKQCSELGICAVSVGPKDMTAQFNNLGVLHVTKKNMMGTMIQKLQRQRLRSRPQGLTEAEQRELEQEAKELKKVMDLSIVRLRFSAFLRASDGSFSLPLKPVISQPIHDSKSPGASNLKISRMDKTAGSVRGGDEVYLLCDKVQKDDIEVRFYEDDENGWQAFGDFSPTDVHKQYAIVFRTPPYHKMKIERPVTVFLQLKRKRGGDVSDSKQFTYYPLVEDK

[4] = molecular target: RELA (p65) subunit of heterodimer;p50 subunit (Homo sapiens;Homo sapiens, UniProt Q04206;P19838 1-307;7-356)
[5] = molecular target: RELA (p65) subunit of heterodimer;p52 subunit (Homo sapiens;Homo sapiens, UniProt Q04206;Q00653 1-307;4-332)
[6] = molecular target: RELB subunit;p50 subunit (Homo sapiens;Homo sapiens, UniProt Q01201;P19838 120-401;7-356)
[7] = molecular target: T2, RELB subunit;p52 subunit (Homo sapiens;Homo sapiens, UniProt Q01201;Q00653 120-401;4-332)
T2 sequence 1: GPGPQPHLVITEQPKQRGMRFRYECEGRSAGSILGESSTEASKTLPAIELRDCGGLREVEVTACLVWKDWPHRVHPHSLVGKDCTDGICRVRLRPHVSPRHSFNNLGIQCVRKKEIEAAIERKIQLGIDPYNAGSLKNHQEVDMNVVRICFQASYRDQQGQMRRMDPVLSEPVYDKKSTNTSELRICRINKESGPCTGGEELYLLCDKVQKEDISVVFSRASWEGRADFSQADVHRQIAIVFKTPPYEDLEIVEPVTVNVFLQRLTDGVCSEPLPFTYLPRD
T2 sequence 2: T1 sequence

[8] = molecular target: C-Rel subunit;p50 subunit (Homo sapiens;Homo sapiens, UniProt Q04864;P19838 1-285;7-356)
[9] = molecular target: T3, C-Rel subunit;p52 subunit (Homo sapiens;Homo sapiens, UniProt Q04864;Q00653 1-285;4-332)
T3 sequence 1: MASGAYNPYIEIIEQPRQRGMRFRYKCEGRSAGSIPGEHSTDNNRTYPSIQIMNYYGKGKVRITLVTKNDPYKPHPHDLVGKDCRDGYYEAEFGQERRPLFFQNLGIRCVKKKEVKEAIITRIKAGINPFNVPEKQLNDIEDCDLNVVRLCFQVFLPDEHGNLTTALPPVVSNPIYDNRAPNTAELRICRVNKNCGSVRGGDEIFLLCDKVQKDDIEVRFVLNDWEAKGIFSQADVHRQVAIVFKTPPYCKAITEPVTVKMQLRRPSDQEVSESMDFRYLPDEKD
T3 sequence 2: T1 sequence

Sequence of RELA (p65) subunit of heterodimer;p50 subunit (Q04206 1-307, chain 1 of 2): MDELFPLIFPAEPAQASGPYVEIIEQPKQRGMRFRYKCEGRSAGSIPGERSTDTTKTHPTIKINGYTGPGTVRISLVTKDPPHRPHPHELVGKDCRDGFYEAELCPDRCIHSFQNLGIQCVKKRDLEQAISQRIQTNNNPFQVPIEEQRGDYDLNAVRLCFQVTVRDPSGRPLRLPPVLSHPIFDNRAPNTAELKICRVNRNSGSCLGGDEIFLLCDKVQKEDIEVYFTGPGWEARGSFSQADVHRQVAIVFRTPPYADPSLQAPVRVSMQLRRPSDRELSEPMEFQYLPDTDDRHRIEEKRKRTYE
Sequence of RELA (p65) subunit of heterodimer;p50 subunit (P19838 7-356, chain 2 of 2): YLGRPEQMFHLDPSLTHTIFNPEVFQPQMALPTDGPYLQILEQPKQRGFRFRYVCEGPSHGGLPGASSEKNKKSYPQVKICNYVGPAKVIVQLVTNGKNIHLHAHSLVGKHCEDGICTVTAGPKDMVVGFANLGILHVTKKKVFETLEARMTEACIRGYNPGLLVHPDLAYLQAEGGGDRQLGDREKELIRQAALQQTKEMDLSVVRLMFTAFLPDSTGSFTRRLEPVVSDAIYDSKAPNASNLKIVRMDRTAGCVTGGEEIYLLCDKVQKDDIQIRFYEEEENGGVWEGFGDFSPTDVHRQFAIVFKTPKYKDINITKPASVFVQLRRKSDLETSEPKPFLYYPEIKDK
Sequence of RELARELA (p65 homodimer) (Q04206 1-307): as the sequence (Q04206 1-307, chain 1 of 2) above
Sequence of p50p50 homodimer (P19838 7-356): as the sequence (P19838 7-356, chain 2 of 2) above

Sequence | binding signal [1] [z-score] | binding signal [2] [z-score] | binding signal [3] [z-score] | binding signal [4] [z-score] | binding signal [5] [z-score] | binding signal [6] [z-score] | binding signal [7] [z-score] | binding signal [8] [z-score] | binding signal [9] [z-score]
AAGAACCCCCT | -0.175 | 1.5 | 1.86 | 2.09 | 1.57 | 2.18 | 2.07 | 1.44 | 1.48
AAGGTCACCCT | -0.86 | -1.49 | -0.495 | -0.903 | -0.928 | -0.645 | -0.697 | -1.21 | -0.77
AGAGGTTCCCC | 0.439 | 1.06 | 1.33 | 1.54 | 1.33 | 1.41 | 1.64 | 1.37 | 1.14
CGAGTTTCCCT | 1.14 | 1.12 | 1.17 | 1.16 | 1.16 | 1.04 | 1.42 | 1.07 | 0.975
GAAAATCTCCC | 1.06 | 0.914 | 0.592 | 0.875 | 0.8 | 1.08 | 0.63 | 0.573 | 0.538
GAGTTGCCCCC | 0.487 | 1.04 | 0.557 | 1.06 | 0.811 | 0.918 | 0.947 | 1.16 | 0.676
GAGATATCCCC | 0.294 | 1.12 | 1.16 | 1.33 | 1.3 | 1.08 | 0.95 | 0.698 | 0.964
GGGGGCCTCCC | 0.3 | 0.557 | 2.41 | 1.24 | 1.91 | 1.21 | 1.09 | 1 | 1.46
AGAATCCCCCC | 1.06 | 1.63 | 2.16 | 2.66 | 2.29 | 2.64 | 2.51 | 1.9 | 2.21
CAAATGGTCCT | -0.0232 | -1.33 | -0.481 | -1.22 | -0.808 | -0.726 | -0.534 | -1.3 | -0.727
CAGAAGGCCCC | -0.908 | -0.224 | -0.259 | -0.114 | -0.223 | -0.248 | -0.262 | -0.241 | -0.183
CGGGTCGTCCT | -0.683 | -1.36 | -0.504 | -0.972 | -0.834 | -0.864 | -0.859 | -1.15 | -0.64
GGGTACCTCCC | -0.276 | 0.39 | 1.06 | 0.436 | 0.843 | 0.429 | 0.437 | 0.243 | 0.556
AAAGGGATCCC | 0.0658 | -0.302 | 0.0251 | -0.128 | -0.268 | -0.184 | -0.115 | -0.213 | -0.202
GAGGGCTCCCC | -0.357 | 0.0285 | -0.0309 | 0.109 | -0.108 | 0.159 | -0.218 | 0.253 | 0.154
CGAGTGCTCCT | -0.962 | -2.12 | -0.788 | -1.11 | -1.03 | -1.37 | -0.983 | -1.63 | -0.978
CAAGACCTCCC | -0.906 | -1.11 | -0.577 | -0.688 | -0.796 | -0.585 | -0.626 | -0.818 | -0.713
CGGGACTCCCC | 1.91 | 0.81 | 2.76 | 1.88 | 1.9 | 1.59 | 1.87 | 1.93 | 2.5
AGGAAACTCCT | 2.04 | -0.999 | -0.404 | -0.105 | -0.54 | -0.699 | -0.839 | -0.168 | -0.211
GAGAGCCCCCC | -1.07 | 1.13 | 0.398 | 0.853 | 0.722 | 0.759 | 0.733 | 0.773 | 0.389
CGAAATCCCCC | 1.7 | 1.64 | 2.27 | 2.33 | 2.13 | 2.58 | 2.42 | 1.83 | 2.36
AGGAGGTCCCC | 0.488 | 0.454 | 0.466 | 0.767 | 0.75 | 0.631 | 0.644 | 0.617 | 0.715
CAGTTCTCCCT | 0.501 | 1.08 | 0.65 | 0.838 | 0.551 | 1.22 | 1.11 | 0.63 | 0.344
AAAATAGTCCT | -0.023 | -0.728 | -0.497 | -0.709 | -0.767 | -0.806 | -0.856 | -0.761 | -0.606
CGAGATACCCC | -0.193 | 0.305 | 0.114 | 0.439 | 0.228 | 0.539 | 0.921 | 0.515 | 0.344
GGAAGACTCCT | -0.12 | -1.87 | -0.778 | -0.958 | -1.02 | -1.23 | -0.943 | -1.17 | -0.891
GAGGGAGCCCT | -0.902 | -0.904 | -0.464 | -0.859 | -0.736 | -0.793 | -0.682 | -1.28 | -0.682
GGATACCCCCC | 0.633 | 1.23 | 1.22 | 1.77 | 1.48 | 1.06 | 1.52 | 1.14 | 1.54
AGAGGGACCCT | -0.966 | -0.326 | 0.216 | -0.688 | -0.129 | -0.226 | -0.0964 | -0.803 | -0.355
GGGAAGCTCCC | 1.42 | 0.219 | 1.52 | 1.07 | 1.16 | 0.839 | 0.35 | 0.354 | 0.716

Source: paper PMC3218832
